Data from PubChem BioAssay.
Calls of active or inactive are those of the source.

Legend:
[1] = small molecules captured by biotinylated probe aFSTL3 – biochemical, small-molecule microarray, fluorescence 635/667, stem cell growth factor project, primary screen (AID 1064); settings: higher = more signal;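 further: measures binding of the biotinylated anti-FSTL3 antibody to printed compounds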
[2] = binders from COS7 lysate, DM2A8 probe, primary screen, torsin A project, cell lysate, small-molecule microarray, fluorescence 635/667 (AID 1065); settings: higher = more signal, COS7 lysate expressing mutant human TOR1A
[3] = small molecules captured by biotinylated probe aFGF2 – biochemical, small-molecule microarray, fluorescence 635/667, stem cell growth factor project, primary screen (AID 1067); settings: higher = more signal;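 further: measures binding of biotinylated aFGF2 protein to printed compounds on slides; z-score merges feature fluorescence and signal-to-noise across triplicate slides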
[4] = small molecules captured by biotinylated probe aFGF10 – biochemical, small-molecule microarray, fluorescence 635/667, stem cell growth factor project, primary screen (AID 1071); settings: higher = more signal;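 further: score merges 667 nm spot intensity and signal to noise from triplicate slides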
[5] = target: Neurogenic locus notch homolog protein 2 (Homo sapiens) (UniProt Q04721); experiment: small molecules binding Notch2 protein – biochemical, small-molecule microarray, 635 nm fluorescence, stem cell growth factors, primary screen (AID 1073); settings: higher = more signal
[6] = target: Pro-neuregulin-1, membrane-bound isoform (Homo sapiens) (UniProt Q02297); experiment: small molecules binding neuregulin-1 protein – biochemical, small-molecule microarray, fluorescence 635/667, psychiatric disease protein project, primary screen (AID 1075); settings: NRG1 binding, 635 nm fluorescence, higher = more signal;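 further: score combines 667 nm spot fluorescence with signal to noise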
Sequence of Pro-neuregulin-1, membrane-bound isoform (Homo sapiens) (Q02297 whole entry, looked up, the tested form may be a part, canonical isoform): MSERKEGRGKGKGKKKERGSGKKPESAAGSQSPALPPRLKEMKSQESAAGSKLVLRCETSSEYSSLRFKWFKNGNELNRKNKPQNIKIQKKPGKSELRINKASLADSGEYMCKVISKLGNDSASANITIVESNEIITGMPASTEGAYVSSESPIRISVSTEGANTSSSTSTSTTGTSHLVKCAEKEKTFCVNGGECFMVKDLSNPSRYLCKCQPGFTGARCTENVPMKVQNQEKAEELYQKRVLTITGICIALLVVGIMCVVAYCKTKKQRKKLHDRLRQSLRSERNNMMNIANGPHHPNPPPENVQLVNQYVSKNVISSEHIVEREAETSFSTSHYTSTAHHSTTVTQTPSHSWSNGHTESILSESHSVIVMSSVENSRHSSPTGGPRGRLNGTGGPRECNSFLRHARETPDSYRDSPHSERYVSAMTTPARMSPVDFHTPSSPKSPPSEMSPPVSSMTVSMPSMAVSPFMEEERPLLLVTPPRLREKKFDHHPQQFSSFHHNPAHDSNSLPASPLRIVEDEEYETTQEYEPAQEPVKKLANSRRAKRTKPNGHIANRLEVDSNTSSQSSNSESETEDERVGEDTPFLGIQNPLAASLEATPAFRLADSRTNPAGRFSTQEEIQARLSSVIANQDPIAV

[7] = test system: Neuregulin-1 EGF-like domain; experiment: small molecules binding NRG1 EGF domain – biochemical, small-molecule microarray, 635 nm fluorescence, primary screen (AID 1081); settings: higher = more signal;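 further: binding of the protein to compounds printed on small-molecule microarray slides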
[8] = FRG1 expression reporter modulators in myotubes – cell-based, C2C12 myotubes, firefly/Renilla luciferase, luminescence, FRG1 inhibition for FSHD, primary screen (AID 1084); settings: FRG1 promoter luciferase, higher = more signal, called active from +8 up or from −8 down
[9] = small molecules captured by biotinylated probe aFST – biochemical, small-molecule microarray, fluorescence 635/667, stem cell growth factor project, primary screen (AID 1086); settings: higher = more signal;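 further: score merges 667 nm fluorescence with signal-to-noise of each printed compound spot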
[10] = binders of probe aHhip on microarray, primary screen, stem cell growth factor project, biochemical, small-molecule microarray, fluorescence 635/667 (AID 1087); settings: higher = more signal;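 further: score merges spot fluorescence at 667nm with spot signal to noise ratio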
[11] = test system: PRMT1 (protein arginine N-methyltransferase 1); experiment: small molecules binding arginine methyltransferase PRMT1 – biochemical, small-molecule microarray, 635 nm fluorescence, primary screen (AID 1088); settings: higher = more signal;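 further: binding of Prmt1 protein to compounds spotted on small-molecule microarray slides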
[12] = growth effects on S. cerevisiae YJM789 – YJM789 clinical isolate, OD600, 24 h, basal, primary screen (AID 1089); settings: higher = more signal, called active from +8 up or from −8 down;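 further: growth of clinical yeast isolate S. cerevisiae YJM 789 seeded 1000 cells per well; test concentration not given here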
[13] = S. pombe growth modifiers, basal conditions – strain 972, OD600, 24 h, no modulator, primary screen (AID 1090);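 further: basal condition with compound alone and no growth modifier present; test concentration not given here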; settings: S. pombe 972 growth, higher = more signal, called active from +8 up or from −8 down
[14] = budding yeast growth modifiers under rapamycin – strain BY4716, OD600, 96 h, primary screen (AID 1091); further: test concentration not given here; settings: S. cerevisiae BY4716 + rapamycin, higher = more signal, called active from +8 up or from −8 down
[15] = target: Torsin-1A-interacting protein 2 (Homo sapiens) (UniProt Q8NFQ8); experiment: small molecules binding lysate-expressed LULL1 – cell lysate, human LULL1 lysate, 635/667 nm fluorescence, primary screen (AID 1092); settings: small-molecule microarray, hLULL1 lysate binding, 635 nm fluorescence; higher = more signal;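 further: probe is lysate of COS7 cells overexpressing human LULL1; score merges per-feature 667 nm fluorescence with signal-to-noise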
Sequence of Torsin-1A-interacting protein 2 (Homo sapiens) (Q8NFQ8 whole entry, looked up): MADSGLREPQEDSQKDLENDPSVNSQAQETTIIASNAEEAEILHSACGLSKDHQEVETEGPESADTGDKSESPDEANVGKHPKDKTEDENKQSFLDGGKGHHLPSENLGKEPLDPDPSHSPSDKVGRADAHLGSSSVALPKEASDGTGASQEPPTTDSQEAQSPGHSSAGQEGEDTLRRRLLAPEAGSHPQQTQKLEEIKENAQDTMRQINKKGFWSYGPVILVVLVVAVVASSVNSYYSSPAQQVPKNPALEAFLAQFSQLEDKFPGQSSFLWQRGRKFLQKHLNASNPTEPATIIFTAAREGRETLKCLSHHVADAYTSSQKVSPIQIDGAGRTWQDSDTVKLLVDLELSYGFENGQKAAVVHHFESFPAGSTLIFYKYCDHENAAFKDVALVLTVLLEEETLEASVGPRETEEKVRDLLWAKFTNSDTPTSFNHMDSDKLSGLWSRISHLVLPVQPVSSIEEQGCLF

[16] = optical density change of DRC41 E. coli – strain DRC41, OD650, 24 h, E. coli filamentation project, primary screen (AID 1093);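 further: MC1000 strain lacking acrAB efflux and sulA so SOS filamentation is blocked; test concentration not given here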; settings: E. coli DRC41 growth, higher = more signal, called active from +8 up or from −8 down
[17] = probe aLefty2 binding to arrayed compounds – biochemical, biotinylated probe, 635/667 nm fluorescence, primary screen (AID 1094); settings: small-molecule microarray, higher = more signal;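 further: score merges spot fluorescence near 667 nm with spot signal-to-noise ratio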
[18] = test system: Noggin (protein binding on small-molecule microarray); experiment: small molecules binding Noggin protein – biochemical, 635/667 nm fluorescence, primary screen (AID 1095); settings: 635 nm fluorescence, higher = more signal;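 further: score merges 667 nm feature fluorescence with signal to noise over triplicate slides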
[19] = target: Neurogenic locus notch homolog protein 3 (Homo sapiens) (UniProt Q9UM47); experiment: small molecules binding NOTCH3 protein – biochemical, 635/667 nm fluorescence, primary screen (AID 1096); settings: small-molecule microarray, 635 nm fluorescence, higher = more signal
Sequence of Neurogenic locus notch homolog protein 3 (Homo sapiens) (Q9UM47 whole entry, looked up): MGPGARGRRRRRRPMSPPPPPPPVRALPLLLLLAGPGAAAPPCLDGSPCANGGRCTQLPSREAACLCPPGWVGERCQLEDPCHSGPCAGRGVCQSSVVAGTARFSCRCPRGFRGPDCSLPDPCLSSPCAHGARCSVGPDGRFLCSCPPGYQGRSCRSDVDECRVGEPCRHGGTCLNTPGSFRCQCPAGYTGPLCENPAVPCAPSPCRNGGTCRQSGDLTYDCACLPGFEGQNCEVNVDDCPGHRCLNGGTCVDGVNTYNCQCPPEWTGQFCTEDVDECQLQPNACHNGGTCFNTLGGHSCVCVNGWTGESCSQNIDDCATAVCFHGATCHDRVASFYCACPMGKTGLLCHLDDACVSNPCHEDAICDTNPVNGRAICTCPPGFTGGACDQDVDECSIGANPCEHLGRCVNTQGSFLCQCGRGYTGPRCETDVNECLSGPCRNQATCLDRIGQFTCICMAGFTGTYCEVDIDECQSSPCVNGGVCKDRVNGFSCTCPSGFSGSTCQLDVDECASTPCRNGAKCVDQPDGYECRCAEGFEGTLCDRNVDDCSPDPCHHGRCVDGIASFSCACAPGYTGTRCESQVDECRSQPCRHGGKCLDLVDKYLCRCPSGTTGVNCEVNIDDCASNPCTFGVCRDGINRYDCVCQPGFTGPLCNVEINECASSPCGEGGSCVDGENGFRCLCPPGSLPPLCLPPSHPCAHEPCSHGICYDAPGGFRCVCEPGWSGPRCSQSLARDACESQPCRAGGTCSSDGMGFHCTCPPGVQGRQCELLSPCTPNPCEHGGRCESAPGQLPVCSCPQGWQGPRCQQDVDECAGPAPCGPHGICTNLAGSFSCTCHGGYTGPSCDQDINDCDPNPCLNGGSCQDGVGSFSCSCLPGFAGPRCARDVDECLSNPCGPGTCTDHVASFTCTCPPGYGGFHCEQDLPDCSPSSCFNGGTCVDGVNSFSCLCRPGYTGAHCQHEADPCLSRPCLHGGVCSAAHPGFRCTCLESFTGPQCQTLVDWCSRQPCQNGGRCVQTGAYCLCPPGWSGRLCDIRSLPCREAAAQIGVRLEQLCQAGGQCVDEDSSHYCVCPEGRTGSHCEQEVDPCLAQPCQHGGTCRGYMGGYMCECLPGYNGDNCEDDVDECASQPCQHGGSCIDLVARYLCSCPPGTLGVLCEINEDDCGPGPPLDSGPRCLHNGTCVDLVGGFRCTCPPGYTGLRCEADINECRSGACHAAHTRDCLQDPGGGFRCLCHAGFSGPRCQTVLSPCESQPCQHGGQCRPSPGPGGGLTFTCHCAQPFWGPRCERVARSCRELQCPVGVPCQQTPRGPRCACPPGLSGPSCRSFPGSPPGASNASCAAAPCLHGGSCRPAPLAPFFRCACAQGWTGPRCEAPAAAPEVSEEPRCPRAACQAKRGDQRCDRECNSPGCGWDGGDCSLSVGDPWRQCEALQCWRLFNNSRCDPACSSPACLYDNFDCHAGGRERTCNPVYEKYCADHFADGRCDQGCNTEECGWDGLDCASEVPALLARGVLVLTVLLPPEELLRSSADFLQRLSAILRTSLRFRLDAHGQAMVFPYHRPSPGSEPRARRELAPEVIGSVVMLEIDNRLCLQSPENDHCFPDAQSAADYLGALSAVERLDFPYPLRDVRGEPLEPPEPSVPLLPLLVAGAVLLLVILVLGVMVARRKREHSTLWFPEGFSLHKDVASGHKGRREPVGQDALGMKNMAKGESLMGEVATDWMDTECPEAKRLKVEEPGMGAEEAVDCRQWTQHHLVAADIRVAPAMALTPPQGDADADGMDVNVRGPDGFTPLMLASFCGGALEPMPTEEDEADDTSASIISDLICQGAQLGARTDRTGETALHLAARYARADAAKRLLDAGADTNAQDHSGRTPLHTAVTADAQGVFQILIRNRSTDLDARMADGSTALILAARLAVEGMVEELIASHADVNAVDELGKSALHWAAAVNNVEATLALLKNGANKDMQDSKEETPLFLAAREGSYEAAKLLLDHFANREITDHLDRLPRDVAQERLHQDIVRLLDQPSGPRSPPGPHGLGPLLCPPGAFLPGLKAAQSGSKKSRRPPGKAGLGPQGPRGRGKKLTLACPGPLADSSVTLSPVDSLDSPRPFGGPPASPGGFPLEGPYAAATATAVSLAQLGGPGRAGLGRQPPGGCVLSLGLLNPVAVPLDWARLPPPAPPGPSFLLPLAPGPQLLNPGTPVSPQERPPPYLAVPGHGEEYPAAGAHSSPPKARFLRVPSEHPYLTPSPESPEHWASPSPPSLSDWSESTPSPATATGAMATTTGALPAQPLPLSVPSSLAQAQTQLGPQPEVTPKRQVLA

[20] = probe aEGFR binding to arrayed compounds – biochemical, biotinylated probe, 635/667 nm fluorescence, primary screen (AID 1097); settings: small-molecule microarray, higher = more signal;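 further: probe is a biotinylated anti-EGFR antibody binding compounds printed on slides; score combines fluorescence near 667 nm and signal to noise of each spot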

Structure (SMILES)	composite z-score [1]	composite z-score [2]	composite z-score [3]	composite z-score [4]	composite z-score [5]	composite z-score [6]	composite z-score [7]	z-score [8]	composite z-score [9]	composite z-score [10]	composite z-score [11]	z-score [12]	z-score [13]	z-score [14]	composite z-score [15]	z-score [16]	composite z-score [17]	composite z-score [18]	composite z-score [19]	composite z-score [20]
COC(=O)c1c(CC[C@@H](CO)NC(=O)N2CCC[C@H]2Cn2cc(-c3ccccn3)nn2)oc(C(C)=O)c1C(=O)OC	-0.508	-0.0298	-0.1	0.639	-0.357	0.963	0.808	0.634 (inactive)	-0.0939	-0.0427	0.986	-0.833 (inactive)	0.195 (inactive)	-1.46 (inactive)	3.03	1.25 (inactive)	-0.155	0.81	-0.126	-0.13
Cc1ccc(S[C@]2(C(=O)NC(C)C)CC(=O)N(Cc3ccccc3Cl)[C@@H]2c2ccc(CO)cc2I)cc1	0.319	-0.756	-0.223	-0.719	-1.31	1.85	1.02	-1.42 (inactive)	-0.377	-0.0994	1.14	-1.59 (inactive)	-1.98 (inactive)	0.239 (inactive)	1.81	0.0987 (inactive)	0.0282	-0.28	-0.317	-0.287
NCCCCCNC(=O)[C@@H]1C[C@@H]2C(=O)N[C@@H](Cc3ccccc3)C(=O)N2[C@@H]1c1cccc(OCCO)c1	0.185	0.291	-0.107	0.106	0.514	1.32	1.08	1.39 (inactive)	-0.122	-0.0645	0.715	0.653 (inactive)	-0.175 (inactive)	0.68 (inactive)	1.8	-0.47 (inactive)	-0.0075	0.363	-0.448	-0.218
CC[C@@H]1C=C(C(=O)O)[C@H](c2ccco2)N1S(=O)(=O)c1ccc(C)cc1	0.001	0.0518	-0.0141	-0.214	-0.974	0.179	0.504	0.0623 (inactive)	0.545	-0.0391	0.475	0.316 (inactive)	0.535 (inactive)	-0.407 (inactive)	0.0172	0.0597 (inactive)	-0.0644	0.237	-0.14	-0.171
[N-]=[N+]=NCc1ccccc1C[C@]1(C(=O)N2CCOCC2)N=C(c2ccc(OCCCO)cc2)O[C@H]1c1ccccc1N=[N+]=[N-]	0.0631	1.43	0.136	1.12	1.55	0.872	1.29	-0.395 (inactive)	2.05	0.259	1.41	-1.18 (inactive)	-2.26 (inactive)	2.79 (inactive)	3.51	0.188 (inactive)	0.349	1.5	1.03	0.144
[N-]=[N+]=NCc1ccccc1C[C@]1(C(=O)O)N=C(c2ccc(OCCCO)cc2)O[C@H]1c1ccccc1N=[N+]=[N-]	-0.146	0.268	-0.0004	0.833	1.52	1.78	1.25	-1.47 (inactive)	0.921	0.138	1.56	0.869 (inactive)	-0.742 (inactive)	0.924 (inactive)	3.21	0.644 (inactive)	-0.128	0.435	1.14	0.012
COC(=O)C(CC#Cc1ccc2c(c1)[C@]1(C(=O)N2)[C@H](c2ccc(O)cc2)N2[C@H](c3ccccc3)[C@H](c3ccccc3)OC(=O)[C@H]2[C@@H]1C(=O)Nc1nc2ccccc2s1)C(=O)OC	-0.386	0.372	0.0402	1.08	1.23	1.44	1.24	-0.532 (inactive)	0.313	-0.0672	1.54	-1.28 (inactive)	-0.496 (inactive)	-1.33 (inactive)	3.22	0.91 (inactive)	0.0669	0.508	1.13	0.0414
CC(C)C[C@@H]1NC(=O)[C@@H]2C[C@H](C(=O)NCCCCCN)[C@H](c3cccc(OCCO)c3)N2C1=O	0.235	-0.0087	0.0465	0.796	0.128	1.4	1.29	-0.284 (inactive)	0.393	0.28	1.3	-4.39 (inactive)	-0.894 (inactive)	-1.13 (inactive)	2.73	0.758 (inactive)	0.215	0.359	0.244	-0.0549
C=CCNC(=O)[C@@H]1[C@H]2C(=O)O[C@H](c3ccccc3)[C@H](c3ccccc3)N2[C@H](c2ccccc2OCCO)[C@@]12C(=O)N(C(=O)OCCOC)c1ccc(C#CCNC(N)=O)cc12	-0.14	0.428	-0.0864	0.354	0.524	1.27	0.958	-0.623 (inactive)	-0.0306	0.251	1.46	1.11 (inactive)	0.731 (inactive)	2.72 (inactive)	2.85	-0.395 (inactive)	0.0395	0.61	1.12	0.0149
COc1ccc(NN2C(C(O)c3ccc([N+](=O)[O-])cc3)C=CC3C(=O)N(C4CCCCC4)C(=O)C32)cc1 (stereo not given)	0.091	-0.174	-0.0782	0.389	0.901	0.348	0.755	-0.068 (inactive)	0.844	-0.0346	0.849	0.346 (inactive)	0.811 (inactive)	0.572 (inactive)	2.69	-0.103 (inactive)	0.192	-0.0162	1.09	-0.143
O=C1OCCC/C=C\[C@H]2OC34C=CCN(Cn5nnc6ccccc65)C(=O)[C@H]3N(CCCCCCO)C(=O)[C@@H]4C12 (stereo not given in full)	0.144	1.57	-0.167	-1.04	-0.969	0.0553	1.25	-0.584 (inactive)	-0.582	-0.273	0.827	-3.24 (inactive)	-0.0541 (inactive)	-1.28 (inactive)	3.5	2.87 (inactive)	-0.181	-0.272	-0.269	-0.224
